An excerpt weighted towards active compounds, which were near 2.4% of everything screened.
WRN helicase inh-1: qHTS for Inhibitors of WRN Helicase; WRN helicase unwinding, fluorescent forked duplex, kinetic; Potency, µM (titrated, usually from 114 µM), hits mostly inhibitors; actives 0.46% (n = 360,000); AID 651768, 2012; note: nearly all actives have a fitted effect of over 55% in size
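WRN at 20 nM final preincubated with compound 15 min at room temperature; reaction started with 100 nM fluorophore/quencher forked duplex oligonucleotide and 2 mM ATP final. Unwinding followed kinetically by red fluorescence (ex 525, em 598 nm).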
Pol kappa inh-1: qHTS for Inhibitors of Polymerase Kappa | AID 588579, 2011 | Potency, µM (highest dose often 107 µM), usual class: inhibitors | purified Pol kappa, fluorescent DNA synthesis assay, 10 min | DNA polymerase kappa (Homo sapiens), Q9UBT6 | actives 0.53% (n = 400,000)
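Readout: fluorescence, taken kinetically at 0 and 10 min. Conditions: 10 nM Pol kappa, 15 min RT compound preincubation, 50 nM substrate final. Controls: enzyme-free buffer wells.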
POLB inh: qHTS Assay for Inhibitors of DNA Polymerase Beta. P06746. Pol beta primer extension/strand displacement, fluorescence kinetic. Potency, µM (highest dose often 114 µM), actives largely listed as inhibitors. actives 1.3% (n = 340,000)
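Human Pol beta at 10 nM; strand-displacement substrate 50 nM final. Compound exposure 15 min at room temperature before start, reaction 10 min at room temperature.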
POLI inh: qHTS for Inhibitors of Polymerase Iota. Pol iota fluorescent replication assay, 10 min. Potency, µM (top dose mostly 115 µM), actives largely listed as inhibitors. DNA polymerase iota (Homo sapiens), Q9UNA4. actives 1% (n = 390,000)
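Pol iota at 10 nM preincubated 15 min with compounds at room temperature; reaction started with fluorescent substrate, 50 nM final. Fluorescence read kinetically at 0 and 10 min; buffer-only wells as negative control.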
Pol eta inh-1: qHTS for Inhibitors of Polymerase Eta; recombinant Pol eta, fluorescent DNA replication assay; DNA polymerase eta (Homo sapiens), Q9Y253; actives 1.2% (n = 390,000); AID 588591, 2011; Potency, µM (doses to about 114 µM), most hits filed as inhibitors
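Pol eta (10 nM) was preincubated with compounds for 15 min at room temperature, after which fluorescent replication substrate (50 nM final) was added to start the reaction. Fluorescence was read kinetically at 0 and 10 min.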
FEN1 inh-1: qHTS Assay for the Inhibitors of Human Flap endonuclease 1 (FEN1); Recombinant FEN1 flap cleavage, fluorescence, 15 min; actives 0.35% (n = 390,000); Potency, µM (top dose mostly 114 µM), usual class: inhibitors; AID 588795, 2011; note: nearly all actives have a fitted effect of over 65% in size
Target sequence (P39748 whole entry, looked up): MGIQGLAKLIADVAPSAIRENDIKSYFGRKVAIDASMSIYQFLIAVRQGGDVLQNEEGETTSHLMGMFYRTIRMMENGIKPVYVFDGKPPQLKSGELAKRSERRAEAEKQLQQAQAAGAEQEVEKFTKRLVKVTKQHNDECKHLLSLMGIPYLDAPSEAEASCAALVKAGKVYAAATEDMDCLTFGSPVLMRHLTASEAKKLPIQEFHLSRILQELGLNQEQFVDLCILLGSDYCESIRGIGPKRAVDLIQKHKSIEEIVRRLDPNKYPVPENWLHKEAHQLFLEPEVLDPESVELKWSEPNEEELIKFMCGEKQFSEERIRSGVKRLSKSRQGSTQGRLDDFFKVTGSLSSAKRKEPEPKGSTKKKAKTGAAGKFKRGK
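Nuclease activity of 10 nM FEN1 was measured after 15 min of room-temperature exposure to titrated compounds, by adding 50 nM flap substrate and reading plates at 0 and 15 min.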
TbPGK inh: qHTS for inhibitors of Phosphogylcerate Kinase: Hit Validation Screen; shares compounds with Pol kappa inh-1; TbPGK coupled GAPDH assay, Kinase-Glo luminescence; Potency, µM (titrated, usually from 57.5 µM), actives largely listed as inhibitors; actives 79% (n = 500); AID 686980, 2013; note: nearly all actives have a fitted effect of over 65% in size
POLI cherry-pick: qHTS for Inhibitors of Polymerase Iota: Confirmatory Assay for Cherry-picked Compounds. Pol iota primer extension, TAMRA/BHQ fluorescence. Potency, µM, actives largely listed as inhibitors. actives 77% (n = 1,500). shares compounds with Pol kappa inh-1
Pol kappa inh-2: qHTS for Inhibitors of Polymerase Kappa: Confirmatory Assay for Cherry-picked Compounds | shares compounds with Pol eta inh-1 | purified Pol-kappa, fluorescent strand-displacement substrate | Potency, µM, hits mostly inhibitors | actives 76% (n = 920) | AID 720501, 2013
Pol eta inh-2: qHTS for Inhibitors of Polymerase Eta: Confirmatory Assay for Cherry-picked Compounds; shares compounds with Pol eta inh-1; Pol eta primer extension, TAMRA/BHQ fluorescence, 10 min; Potency, µM, most hits filed as inhibitors; actives 64% (n = 2,600); AID 720502, 2013
FEN1 inh-2: qHTS Assay for the Inhibitors of FEN1: Confirmatory Assay for Cherry-picked Compounds | Potency, µM, actives largely listed as inhibitors | shares compounds with FEN1 inh-1 | actives 79% (n = 880) | FEN1 flap cleavage, TAMRA/BHQ2 fluorogenic DNA substrate | AID 720498, 2013; note: nearly all actives have a fitted effect of over 60% in size
WRN helicase inh-2: qHTS for Inhibitors of WRN Helicase: Confirmatory Assay for Cherry-picked Compounds; actives 63% (n = 610); AID 720497, 2013; Potency, µM (top dose mostly 57.1 µM), hits mostly inhibitors; WRN helicase DNA unwinding, fluorescence kinetic; shares compounds with WRN helicase inh-1; note: nearly all actives have a fitted effect of over 65% in size
TO displacement: qHTS for Inhibitors of WRN Helicase: Thiazole Orange DNA Binding Counterscreen; shares compounds with WRN helicase inh-1; thiazole orange DNA binding displacement, fluorescence; Potency, µM (doses to about 57.1 µM), hits mostly inhibitors; actives 10% (n = 610);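 note: drop in dye fluorescence marks compound binding to DNA; nearly all actives have a fitted effect of over 60% in size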
BLM counter: qHTS for Inhibitors of WRN Helicase: BLM Helicase Counterscreen for WRN Inhibitors; shares compounds with WRN helicase inh-1; Recombinant BLM helicase DNA unwinding, red fluorescence; Potency, µM (highest dose often 57.1 µM), hits mostly inhibitors; actives 60% (n = 610); AID 720503, 2013; note: nearly all actives have a fitted effect of over 60% in size
A number is an active result; . = inactive; ? = inconclusive; / = no result given. Calls come from the whole dose curve; as a rule, active = well fitted curve in the direction sought with a large enough effect; inconclusive = small, poorly fitted or top-dose-only effect, or another doubt; inactive = no such curve, though single readings can be large; an effect the other way counts as inactive or inconclusive.

SMILES	WRN helicase inh-1	Pol kappa inh-1	POLB inh	POLI inh	Pol eta inh-1	FEN1 inh-1	POLI cherry-pick	Pol kappa inh-2	Pol eta inh-2	FEN1 inh-2	WRN helicase inh-2	TO displacement	BLM counter	others
O=C1COc2ccc(C(=O)COC(=O)c3ccc4ccccc4n3)cc2N1	?	.	?	?	?	.	47.4	/	?	/	13.6µM	.	8.57µM
O=C1NN(c2ccc(Cl)c(Cl)c2)C(=O)/C1=C/c1ccc(-c2ccccc2C(=O)O)o1	32µM	40µM	32µM	5µM	20µM	?	19	17	30	/	19µM	.	.
COc1cc(C=NNc2ccc(S(=O)(=O)Nc3ccccc3C(=O)O)cc2[N+](=O)[O-])ccc1O	79µM	.	/	?	50µM	45µM	75	/	19	60	24µM	24µM	27µM
Cn1nc([N+](=O)[O-])c(C(C#N)c2ccccn2)c(Cl)c1=O (centres undefined)	.	.	.	?	.	.	/	/	/	/	/	/	/
Cc1ccc(C)c(CSc2nnc(C)c(=O)[nH]2)c1	.	.	.	.	.	.	/	/	/	/	/	/	/
CCOC(=O)c1c(NC(=O)c2cc(-c3ccc(Br)cc3)on2)sc(C)c1C	/	.	.	.	.	.	/	/	/	/	/	/	/
CCOC(=O)c1c(NC(=O)C(C)Sc2cn(CCNC(=O)c3ccccc3OC)c3ccccc23)sc2c1CCC2 (centres undefined)	/	.	.	.	.	.	/	/	/	/	/	/	/
Cc1ccc(-c2nc3c(c(SCC(=O)Nc4cccc(C(=O)O)c4)n2)Cc2cccc(C)c2O3)cc1	/	?	1.8µM	?	/	?	8.4	3.8	85	/	2.2µM	2.7µM	0.86µM
NC(=S)NN=Cc1ccc(-c2ccc(S(=O)(=O)Nc3ncccn3)cc2)o1	25µM	20µM	/	?	3.2µM	79µM	?	?	9.5	24	/	/	/
O=C1CC(c2ccc(Cl)cc2)c2c(O)cc(O)cc2O1 (centres undefined)	.	.	.	.	.	.	/	/	/	/	/	/	/

Screens deposited in PubChem by National Center for Advancing Translational Sciences (NCATS).
